In all, about 53,000 sequences went through this assay and about 3,700 (7%) were called active.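 How the source made its calls: active means gene knockdowns whose robust z-score for IL-1 alpha signal is at least 2 or at most -2, so actives lie on both sides; inactive means the rest.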 Shown is part of a subset that was picked to be rich in actives.
Experiment: Components of the Cytosolic LPS Sensing Pathway: Gene Identification via Genome-wide siRNA Screen;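 further: robust z of the log signal after scaling to non-targeting control siRNA wells of the plate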
Settings: RAW264.7 macrophages, IL-1a HTRF, actives lie on both sides, screened at 100 nM (by protocol), cells primed 5 h with Pam3CSK4 first
In short: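 Three distinct siRNAs per gene were tested singly at 100 nM in RAW264.7 macrophages. Following Pam3CSK4 priming and 24 hour LipidA transfection, IL-1a secretion was read by HTRF.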

z-score, inactive:
GGUUUACAAGAGUUACAGUTT against Brpf1 0.493, GCUAAAUUCAGCUGAGGCUTT against Kdm4d -0.217, GGAUCCUCACCAAGAUUACTT against Mrps22 0.391, GGGCUACUUCCUGACUAAATT against Ube2s -0.505, GCGAUCACAGACAUCAUUGTT against Rabgef1 -0.423, CCCACGCUUAGCAAUAUCATT against Get3 -1.49, GGUGAUAAAGUCAUUCCACTT against Adh1 0.759, GGUUGUUUCACCAAUAGUUTT against Idi1 -0.454, GGCCUGAAGCAGCUUAUCUTT against Chad -1.56, GCCUGUUAUAUGUGGCCUUTT against Olfr1352 0.673, GGAAACAACAACAAAUACATT against C1ql3 1.52, CCGAUUUAACUGAAUUUGCTT against Acaa2 0.342, GGGAUUGUGUGAAUCAUACTT against Tmem230 -1.27, CGUCGUGGUUGGUAUGUAATT against Sacs -1.18, GGGUGACAGGGCAUGAGAATT against Macroh2a3 0.611, GUCACUGAUACUCAAUAAATT against Vmn1r172 -1.45, GGUAUUUAGUAAACACCCATT against Edar 0.413, CCAUCUUGACAUCUCGUGUTT against Olfr592 -1.9, GGUUUCAGAGCUAAACCCUTT against Larp4b 0.235, UCCUUGCUGUCCUAACCAUTT against Gpr119 1.64, GGUCUCAUUUCAAAUGGUUTT against Lonrf3 0.63, GUAGAGUGAUGAGAGGCCUTT against Vmn1r-ps8 -0.475, GGAAGCCCACUACAACAAUTT against Krt19 -0.236, GCCGCUACACAUCAAACCATT against Zc3h3 -0.336, GGAGCAGGUUACCAGAAAATT against E130114P18Rik 0.301, GGCACCUAUGAGGUUCUAUTT against Sec16b -0.615, GGAUGUGCUCUGUGAAUGCTT against Pgf 0.533, GGAUAAUACAUCCCAAAACTT against Prkar2b -0.607, GGAAACACCAAGAUUCCAGTT against Sprr3 -0.445, GGAUACCAAGCAUCGGAAGTT against Tfap2e -0.0352, GGGUCUUUAAACUGAAAGATT against Sh3pxd2a 0.0777, GCCAGGAAUAGUGAUUAUUTT against Atp11c -1.19, GGAAAUGAAGAGUGUUGAATT against Slc7a3 -0.4, GCAAGGAGGUCCAACUAAGTT against Fzd8 0.239, GGAAACAGAUUUAAAGUGATT against Efcc1 1.03, GCUAUUGGAGGAAUGUAUCTT against Rasgrp4 -1.51, GCCAGUUCCUAUCUGGCUUTT against 4931428L18Rik 1.03, GGAAGCCAAAGAGAAACAATT against Ighmbp2 -0.0223, GCUUGGUGGGUUUGUUGAUTT against Slc28a1 -0.113, GGUUUUAUGCAUUAGCUCCTT against Lipf 0.502, GCCUGCACUGUUGAACUAGTT against Tomm40l -1.09, GUGCAACGUGAGCAAUACGTT against Selenbp2 -0.417, GGGUAUUUCCUGGUGGAUUTT against Mrps6 0.221, GGUUGGAUUAUUAGGAAUUTT against Dnah5 0.0387, UGUCAGUGCAGAAUAGCACTT against Olfr658 -1.17, CCUCAUUCAGGGAGUUCCATT against 2200002J24Rik -1.52, GUUCCCUACAAGUUCUUCCTT against Phox2a 1.54, GGGUUACCUCCUGACUGUUTT against Olfr930 -1.9, GCUCAGAGAUUAUGGCAUCTT against Snrnp25 0.687, GGAGAAAGACCAUUACUGUTT against Ly6e 1.63, GCCUCUUCGAACUCACUAUTT against St6galnac3 -0.807, GGUGCUGGUGGAUGAACUATT against Nags -1.5, CCAAAAGAGUUUUACAGGGTT against Lhx9 -0.119, GGAGAGCAUGUGACCAAAATT against Safb2 0.758, CCAAGUGCUAAACAAGACATT against Spata31 1.06, CCCAUGGGCAGAUGAAAGCTT against Olfr1441 -0.482, CGGGCAAUGUCAGAUUGUGTT against Vmn1r75 1.41, GGAGAGAAAUUUGACACUCTT against Mgrn1 -0.0326, GGAACCACACAUGUGUUAATT against Grik2 -0.281, GGAGAACAUUCAGGUGACATT against Pdgfd -0.625, GCUUGUUCACCCAGUUAUGTT against Hexdc 1.15, CCAUAUAUUAUGGACCUUATT against Hepacam2 -0.576, GUCCCACUCAGGAGAAUUUTT against Lrrc61 0.917, GGGAGUGGCUCCUCAGAAATT against AW549877 -1.98, GCAAAUCAGUCUAUCGCUGTT against Mcpt8 0.39, CCCUGAACCCUAACAUCACTT against Tcirg1 0.593, GCAUAAAUUUCAAGAGCGCTT against Gigyf1 -0.243, GGACAAGUACAGGUUCCUATT against Vrk3 0.536, GCUGAACAAUUUUCAACAATT against Sclt1 -0.958, CCAUGUCAGUUACAAUGCGTT against Gja6 1.54, GGUGUGUGAAAUCACUCACTT against Oxnad1 0.303, GGCCAACUCACCUUUCUAGTT against D630023F18Rik 1.84, GGAAUACAUCGAGUAUCUCTT against Xab2 -1.43, GGUCUCUGUACUUUGACUGTT against Cldn19 -1.2, GCAUCAUACUGACCUGAGATT against Gml2 -1.25, CGCAUGACCUUCCAGAUGCTT against Myoz1 0.49, GGUGUGAGUGUAAGUUUAUTT against Wnt16 1.1, GGUCAACAGAAUGAAAAAUTT against Runx1t1 -0.211, GGUUCUGGACUUCAUCCUCTT against Ocstamp 1.42, GGGACACAUACUGUAGUAUTT against Pspc1 0.00343, GGAUUAAACCUUUUAACCGTT against Emilin3 -0.251, GGCAGAGCCUGGAUUUAUCTT against 2610524H06Rik -0.582, GCAUCUGGGACAUUUAGAGTT against Cd200r3 -1.08, GGAAAAACUCCCUCGGUACTT against Rps11 0.683, GGCUCCUACCAAUCUCACUTT against Calcr -0.548, GGGUCCAUGAACUCAAGAUTT against Rrnad1 0.473, GGCUCUAAGCUAAAUAAAGTT against Kbtbd4 -0.249

z-score, active:
GGACUAGCAGUAAUAAAAGTT against Zdhhc9 -2.37, GGAAGAAAUAGAGUUUUACTT against Ephx2 3.42, GCAAGUUCGAAUCCUCCGUTT against Dach2 4.72, GGUAGAACAACAGAACAAUTT against Myo5b 2.9, GGUUGAUGGGUAAUAAACUTT against Nfatc4 -2.16, CCGGAAAUUUCUGAUGGAGTT against Eif4ebp1 2.19, GCACCGUGUGACCAUGAACTT against Akt1 3.96, CCGAAAAAUAUGUUUUCCGTT against Mettl4 2.87, GUGCAGGUCCUAAUCUGAATT against Asb1 2.15, CGAAAAUCAAGCGGAAUUUTT against Zmiz1 2.49, GGUCCAGAGAAGGCAAGCUTT against Elf3 5.87, GGAGAACUCCAGGUUGGCATT against Eaf1 -2.03, GCAGAUGAUACCUGGGCAATT against Mtmr14 2.68, CCACCUGAAUCAUUACUCATT against Rdh19 -3.29, GGCUUGUACUACCAUGACATT against Rasgef1b -2.76, GGCAGUUUUGCAUGUGUGATT against Zfp654 -2.23, GCUUAGAUCUUACCCACCCTT against Ptcra 2.52, GGUGAGCUUGGUUUCUAAATT against Gdf15 2.28, GGACAUCUACACCAUUUGGTT against Mplkip -2.11, CGUGUAUCGUUGUCUGAAUTT against Donson 2.75, GGGUUUCUUGUUGGUUUUATT against Dock5 2.29

From PubChem BioAssay AID1508600 (Functional Genomics Laboratory (NCATS/FGL), 2020)
